# In paper PMC5540273 (PLoS ONE, 2017):
# Tested on: MRCKA
# Details: concentration: 1 μM,replicates: in singlicate; n = 1
# 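Also: KINOMEscan kinase panel screen.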
row,SMILES,%Inh
1,CC(C(=O)NC1CCN(c2ccnc(Nc3ccc(F)cc3)n2)C1)c1ccc(Cl)cc1 (stereo not drawn) [GSK1379713],0%
2,C[C@@H]1CCN(C(=O)N2CCCC2)C[C@@H]1N(C)c1ncnc2[nH]ccc12,0%
3,NC(=O)c1ccc(-c2cc3ncnc(SCC(=O)O)c3s2)cc1,0%

# Tested on: T1, MRCKB
# T1 construct: gene CDC42BPB
# Details: concentration: 1 μM,replicates: in singlicate; n = 1
row,SMILES,%Inh
1,C[C@@H](Oc1cc(-n2cnc3cc(-c4ccncc4)ccc32)sc1C(N)=O)c1ccccc1Cl [GSK479719],8%
2,COc1cc2c(Nc3ccc(NC(=O)c4ccccc4)cc3)ncnc2cc1OCCCN1CCOCC1 [GSK301329],0%
3,Cc1cccc(-c2nc(Nc3ccncc3)c3sccc3n2)n1 [GW869641],98.5%
4,Cl.Cl.NC[C@H](CC1CCCCC1)NC(=O)c1ccc(-c2ccnc3[nH]ccc23)s1 [GSK1581428],99.1%
5,Cc1ccc(Nc2ccnc(Nc3ccc4c(c3)CS(=O)(=O)C4)n2)cc1O.Cl [GW579362],0%
6,CCOC(=O)N1CCC(n2cnc(-c3ccc(F)cc3)c2-c2ccnc(N)n2)CC1 [SB-219952],3%
7,CS(=O)(=O)c1cccc(CNc2nc(Nc3ccc4c(c3)[C@@H]3C[C@@H]4CNC3=O)ncc2C(F)(F)F)c1,0%
8,O=C(Nc1ccc(Oc2ccc3nc(NC(=O)C4CC4)cn3n2)c(F)c1)c1cccn(-c2ccccc2)c1=O,0%
9,Cc1ccc(C(=O)Nc2ccc(Oc3ccc4nc(NC(=O)C5CC5)cn4c3)c(F)c2)c(=O)n1-c1ccccc1,0%
